Measurements: PubChem BioAssay (NCI)
The panel holds about 83,000 compounds, 20% with a hit somewhere; the sample as a whole holds those more often.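 Each cell line was grown in a 96-well plate and treated with one concentration of compound for 48 hours. Values below 10 were considered active.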 Unmarked numbers belong to inactive results. The source made the active and inactive calls.

Each molecule was assayed on UACC-62 melanoma (assay: NCI-60 one-dose screen, 48 h (100 = growth as untreated, 0 = no growth, -100 = all killed)). Conditions: 10 µM unless noted.
Procedure: Growth inhibition of the UACC-62 human tumor cell line is measured as a screen for anti-cancer activity. Cells are grown in 96 well plates and exposed to the test compound for 48 hours. Compounds are tested at a single concentration, which is 10^-5 M for most compounds. The reported endpoint is percent growth (GI% or GIPRCNT), where numbers from 0 - 100% represent growth inhibition, and numbers from -100% - 0 represent cell death. For example, a value of 40 represents 60% growth inhibition. A value of 0 means no net growth occurred over the course of the experiment. A value of -40 indicates 40% of cells at the beginning of the experiment died by the end of the experiment. A value of -100 means all cells are dead at the end of the experiment.
NCI-60 Human Tumor Cell Lines Screen was performed using the standard one-dose NCI protocol, which is described in more detail at https://dtp.cancer.gov/discovery_development/nci-60/default.htm.
Compounds with GIPRCNT values below 10 were considered active. Activity score was based on GIPRCNT using the following formula: […]
Score is 0 for GIPRCNT values of 100 or above, 50 for GIPRCNT values of 0, and 100 for GIPRCNT values of -100.

Row | Structure (SMILES) | growth
1 | CCCCn1c(Cc2ccc(Cl)cc2)nc2cc(OC)c(OC)cc2c1=O | 52.5%
2 | NC(N)=N/N=C(/c1ccccc1)c1ccc(Cl)cc1 | 74.4%
3 | C/C(=C\CCc1ccoc1)CC/C=C(\C)CCCN1CCC(CO)CC1 | -63.3% (active)
4 | CC(C)C(=O)Cc1cnccn1 | 98.1%
5 | C[C@]12CC[C@@H]3c4ccc(O)cc4CC[C@H]3[C@@H]1CC[C@@H]2NS(=O)(=O)c1cccc(Br)c1 | 70%
6 | O=C(CCc1nnc(Cn2cncn2)o1)c1nc2ccccc2[nH]1 | 97.9%
7 | O=C(Cn1ccnc1)NC(c1ccccc1)c1ccccc1 | 89.7%
8 | C=C(C)[C@H]1CC/C(C)=C/CC[C@]2(C)O[C@H]2CC/C(COC(C)=O)=C\C1=O | 108%
9 | COc1ccc2c(c1)[nH]c(=O)c1c3cc(OC)c(OC)cc3cn21 | 48.9%
10 | Oc1ccc(-c2nn(-c3ccccc3)cc2-c2nc3ccccc3s2)cc1 | 88.1%
11 | NC(=O)SCC(=O)Nc1ccccc1-c1ccccc1 | 81.5%
12 | CCN(CC)CCCCNc1c2ccccc2[n+](C)c2c1[nH]c1ccccc12 | -69.6% (active)
13 | CC(O)c1nc2c(c(=O)n(C)c(=O)n2C)n1C (stereo not given) | 102%
14 | O=C(Nc1ccc(C2=NCCCN2)cc1)Nc1ccc(C2=NCCCN2)cc1 | 87.7%
15 | O=C(CSCC(=O)N/N=C/c1ccccc1O)N/N=C\c1ccccc1O | 11.2%
16 | O=C1NCN(CCO)CN1 | 92.8%
17 | O=C(Nc1nc2ccccc2s1)c1cc(-c2ccc(F)cc2)n2nc(-c3ccccc3)cc2n1 | 70.6%
18 | C=C1c2c(C)nn(-c3ccc(C#CCOC4OC(CO)C(O)C(O)C4O)cc3)c2N(C)C23C[C@H]1C1(C)c4c(C)nn(-c5ccc(C#CCOC6OC(CO)C(O)C(O)C6O)cc5)c4N(C)C(C)(C[C@H]12)C3 (stereo not given in full) | -36.7% (active)
19 | Cc1cc(C)n2nc(SCC(=O)Nc3sc4c(c3C(N)=O)CCC4)nc2n1 | 80.5%
20 | ClC1C2CC(c3ccccc32)C1Cl (stereo not given) | 101%

Row | Structure (SMILES) | growth
21 | Cc1c(C(N)=O)sc2c1C(=O)N(Cc1ccccc1)C1=NN=C(c3ccc(Cl)cc3)CN12 | 25.4%
22 | CC(=O)O[C@H]1C(=O)[C@@]2(C)C([C@H](OC(=O)c3ccccc3)[C@]3(O)C[C@H](OC(=O)[C@H](O)[C@@H](NC(=O)c4ccccc4)c4ccccc4)C(C)=C1C3(C)C)[C@]1(OC(C)=O)CO[C@@H]1C[C@@H]2O (stereo not given in full) | 42.5%
23 | O=c1ccn(C2CCCO2)c(=O)[nH]1 (stereo not given) | 109%
24 | Cc1cc2c(cc1C)Nc1sc(NC(=O)CN3CCN(C)CC3)nc1C(=O)N2 | 105%
25 | Cc1ccc(C=C2C(Cl)=C(Cl)C(Cl)=C2Cl)cc1 | -73.6% (active)
26 | COc1ccc(C(=O)Nc2nc(-c3ccc(Cl)cc3)cs2)cc1 | 102%
27 | Nc1c2ccccc2nc2ccccc12 (tested in a mixture with another compound) | 5.82% (active)
28 | COc1cccc(/C=C2\COc3ccc(O)c(O)c3C2=O)c1OC | 8.54% (active)
29 | C/C(=C\CCc1ccsc1)CC/C=C(\C)CCCN1CCC(CO)CC1 | -83.4% (active)
30 | COc1cc(-c2cc(C(=O)Nc3nc4ccccc4s3)nc3cc(-c4ccccc4)nn23)cc(OC)c1OC | 67.8%
31 | CC(c1ccccn1)C(C)(O)C(C)c1ccccn1 (stereo not given) | 95.6%
32 | Cc1nc2c(O)cccc2cc1CO | 94.6%
33 | CC1=C(C(=O)Nc2ccccc2)C(c2ccc3c(c2)OCCO3)NC(=O)N1 (stereo not given) | 101%
34 | COc1ccc(-n2nc3c(c2-c2ccc(OC)c(OC)c2)-c2oncc2CC3)cc1 | 73.3%
35 | COc1cc(NC(=O)c2cc3ccccc3cc2O)c(OC)cc1Cl | 24%
36 | O=C1/C(=C/c2ccc3cccc(Cl)c3n2)SC(=S)N1CCc1ccc(O)cc1 | 68.4%
37 | CCCCc1nc(Cl)c(CO)n1Cc1ccc(-c2ccccc2-c2nn[nH]n2)cc1 | 102%
38 | O=C(Cc1ccccn1)C(F)(F)C(F)(F)C(F)(F)F | 102%
39 | Oc1[nH]c2ccc(Cl)cc2c1/C=c1/ccc2c(c1)N=C(c1ccc(C(F)(F)F)cc1)N=2 | 61.6%
40 | CCCc1cccc(CCC)c1O | 107%
